Where “and” joins values, the source holds several entries; their conditions need not be identical. Identical values can stand only once. Results filed as inconclusive are left out. For some assays here: Measured potencies and affinities stand elsewhere. Calls of active or inactive are those of the source. Unless noted, no rule for the calls is given here.

A short description of assay [1]: liver-stage malaria parasite growth inhibition, primary screen, cell-based, HepG2, luciferase luminescence, HepG2 viability (AID 624349; in the data active = parasite load remaining mostly below about 12%, no sharp cut-off; inactive = mostly above about 10%;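 also: 100% = mean of DMSO negative control wells on the same plate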). As to conditions: P. berghei liver stage in HepG2, luciferase luminescence, concentration not given here; parasite load remaining: stronger effect = lower value; viability: measured here: HepG2 viability without parasites.
Assay [2] addresses 6-phosphogluconate dehydrogenase, decarboxylating (Homo sapiens) (UniProt P52209). The assay is described as follows: 6PGD enzyme inhibitors, primary screen, biochemical, human, recombinant enzyme, NADPH absorbance (AID 1159550;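 active = at least 20% inhibition of 6-phosphogluconate dehydrogenase activity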). As to conditions: recombinant 6PGD, NADPH absorbance 341 nm; at 10 µM; stronger effect = higher value.
A short description of assay [3]: differential killing of epithelial or mesenchymal cells, primary screen, imaging, PC-3E GFP, TEM4-18 mCherry, co-culture (AID 1345086;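 active = compounds killing one labelled cell type while sparing the other, by normalised counts and ratio limits, not self-fluorescent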;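 as to all read-outs here: cells exposed to compound for 72 h before imaging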;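 as to red/green cell ratio (normalised): normalised mesenchymal count divided by normalised epithelial count so high means epithelial killing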). Conditions: imaging cell counts, at 1 µM; for red/green cell ratio (normalised): actives lie on both sides.
In assay [4] the test system is Aerobactin synthetase IucA (Klebsiella pneumoniae hvKP1). The assay is described as follows: Biochemical IucA enzyme inhibition primary screen of the Spectrum library (AID 1346200).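 Also: 100% = wells without compound and 0% = wells lacking enzyme.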 Conditions: malachite green pyrophosphate, A620, at 8 µM, stronger effect = lower value.
For assay [5], the target named is NAD(+) hydrolase SARM1 (Homo sapiens) (UniProt Q6SZW1). The assay is described as follows: SARM1 TIR NADase inhibitors, cell lysate, NAD-Glo luminescence (AID 1508614;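 active = compound whose remaining NAD level is above about 45 nM, limit read from the data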;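 also: higher remaining NAD means stronger inhibition of SARM1 NADase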). As to conditions: SAM-TIR HEK293T lysate NADase, at 1 µM, stronger effect = higher value.
The target of assay [6] is Mitogen-activated protein kinase 7 (Homo sapiens) (UniProt Q13164). The assay can be described thus: ERK5 transactivation activators in reporter cells, primary screen, cell-based, HTS (AID 1508626;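 active = luciferase signal above three times the same-plate solvent-only control wells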;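 also: luciferase driven by Gal4-ERK5 fusion binding five Gal4 sites before minimal TATA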). Conditions: HeLa Gal4-ERK5 transactivation, 18 h, at 5 µM, stronger effect = higher value.
In assay [7] the target is ATP-dependent translocase ABCB1 (Homo sapiens) (UniProt P08183). The assay is described as follows: MDR1 (ABCB1) efflux transporter inhibition, cell-based (AID 377; in the data active = fluorescence slope change above about 50%). As to conditions: MDR1-expressing cells, fluorescent substrate accumulation slope; stronger effect = higher value; concentration not given here.
A short description of assay [8]: polyglutamine-triggered caspase-3 activation inhibitors, cell-based (AID 1583). As to conditions: polyglutamine-induced caspase-3 activation, cell assay; stronger effect = higher value;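 tested at 10 µM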.
Assay [9] is described as follows: suppressors of polyQ aggregation in yeast, 75Q-TubU reporter (AID 1593). As to conditions: Yeast 75Q polyglutamine aggregation reporter.
A short description of assay [10]: rescue of polyQ-huntingtin neuronal dysfunction in worms, whole organism, C. elegans mechanosensory neurons, N-terminal huntingtin (AID 1599). As to conditions: touch response, stronger effect = higher value.
The nature of assay [11]: inhibitors of mitochondrial cytochrome c release, biochemical, purified mitochondria (AID 1603).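 Also: mouse liver mitochondria challenged with calcium chloride; signal normalized to the plate average as 100%.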 As to conditions: stronger effect = lower value.
The nature of assay [12]: inhibitors of polyQ protein aggregation (AID 1604). As to conditions: polyglutamine-induced protein aggregation inhibition assay; stronger effect = higher value; tested at 2.5 µM.
Assay [13] in a line: enhancers of glutamate uptake in motor neurons, MN-1 cell line (AID 1612).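 Also: tested at 1 µM final; 0% = mean of DMSO vehicle wells on each plate; positive means more glutamate uptake than control and negative means less.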 Conditions: MN-1 motor neuron cells, stronger effect = higher value.
Assay [14] in a line: reducers of polyQ inclusions in PC12 cells, cell-based, NGF-treated PC12, GFPQ80 (AID 1614).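 Also: lower means fewer inclusions and 0 means no inclusions at all.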 Conditions: PC12 NGF-treated GFP-polyQ80 inclusion reduction.
A short description of assay [15]: suppressors of polyglutamine aggregation in yeast, 75Q-TubH (AID 1616). Conditions: S. cerevisiae 75Q-TubH polyglutamine aggregation suppression; stronger effect = higher value.
The nature of assay [16]: circadian clock period modulators, cell-based, LOPAC library, luminescence reporter (AID 2774).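 Also: values are relative to mean of DMSO wells on each plate.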 As to conditions: circadian reporter cells, at 7 µM, actives lie on both sides.
Assay [17] in a line: hESC survival regulators, cell-based (AID 493140).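 Also: cells exposed to compounds for four days before counting.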 Conditions: human embryonic stem cell survival screen; stronger effect = higher value.
Assay [18] is described as follows: survival rescue of mitochondrial mutant cells in low glucose, primary screen, MELAS cybrids, Rieske KO mouse fibroblasts, CellTiter-Glo (AID 1508586;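 active = mean z-score across replicates of 1.96 or higher in either the MELAS or the Rieske mutant cell line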;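 also: z relative to plate mean and SD of compound and empty wells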). For orientation: Cellular ATP, detected with luciferase, serves as a proxy for viable cell number.
The nature of assay [19]: viability rescue of complex I mutant cybrids, primary screen, cell-based, galactose medium, ATP luminescence (AID 1645843;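 active = z-score of at least 1.8 in each of two replicates, scored against plate mean and spread of sample wells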;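 also: positive z means more ATP and so rescue of galactose-driven cybrid death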). As to conditions: complex I mutant cybrid cells, 72 h, stronger effect = higher value.
A short description of assay [20]: sensitizers of A549 cells to miR-34 induction, primary screen, imaging, A549 dox-inducible miR-34, nuclei and caspase counts (AID 1347080;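 active = compounds whose cell count with miR-34 switched on is under 0.7 times the count with it off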). As to conditions: A549 miR-34 inducible, Hoechst nuclei count, 48 h.
The mark [21] stands for this setting: measured here: epithelial PC-3E GFP cell survival.
Setting [22] is: measured here: mesenchymal TEM4-18 mCherry cell survival.
Where [23] appears, read: MELAS cybrid survival, CellTiter-Glo 48 h, stronger effect = higher value.
Where [24] appears, read: Rieske KO mouse fibroblast survival, CellTiter-Glo 72 h.
Setting [25] is: measured here: relative caspase fold change +Dox/-Dox.
Where [26] appears, read: measured here: total cells with miR-34 induction, stronger effect = lower value.
[27] abbreviates: measured here: total cells without miR-34 induction.

Chain of NAD(+) hydrolase SARM1 (Homo sapiens) (Q6SZW1 whole entry, looked up, the tested form may be a part): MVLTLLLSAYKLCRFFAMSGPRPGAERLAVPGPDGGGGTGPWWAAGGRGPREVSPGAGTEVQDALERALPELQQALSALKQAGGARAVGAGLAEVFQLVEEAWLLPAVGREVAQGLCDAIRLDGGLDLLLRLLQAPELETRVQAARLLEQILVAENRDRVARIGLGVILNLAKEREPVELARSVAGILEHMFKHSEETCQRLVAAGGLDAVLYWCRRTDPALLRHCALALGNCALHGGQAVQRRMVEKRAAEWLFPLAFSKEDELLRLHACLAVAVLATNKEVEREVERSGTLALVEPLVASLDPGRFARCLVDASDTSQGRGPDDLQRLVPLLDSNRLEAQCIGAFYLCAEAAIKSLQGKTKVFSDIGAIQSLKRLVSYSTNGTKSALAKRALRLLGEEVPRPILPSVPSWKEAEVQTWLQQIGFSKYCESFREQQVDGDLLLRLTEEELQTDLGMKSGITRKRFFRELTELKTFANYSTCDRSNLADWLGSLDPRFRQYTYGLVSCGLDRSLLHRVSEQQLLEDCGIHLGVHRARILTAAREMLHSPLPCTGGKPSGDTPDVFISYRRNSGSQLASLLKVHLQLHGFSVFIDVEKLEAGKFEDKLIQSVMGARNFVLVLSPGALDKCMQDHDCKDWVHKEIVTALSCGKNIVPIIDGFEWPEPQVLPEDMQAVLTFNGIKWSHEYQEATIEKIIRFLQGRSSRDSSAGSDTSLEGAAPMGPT
Chain of Mitogen-activated protein kinase 7 (Homo sapiens) (Q13164 whole entry, looked up, the tested form may be a part): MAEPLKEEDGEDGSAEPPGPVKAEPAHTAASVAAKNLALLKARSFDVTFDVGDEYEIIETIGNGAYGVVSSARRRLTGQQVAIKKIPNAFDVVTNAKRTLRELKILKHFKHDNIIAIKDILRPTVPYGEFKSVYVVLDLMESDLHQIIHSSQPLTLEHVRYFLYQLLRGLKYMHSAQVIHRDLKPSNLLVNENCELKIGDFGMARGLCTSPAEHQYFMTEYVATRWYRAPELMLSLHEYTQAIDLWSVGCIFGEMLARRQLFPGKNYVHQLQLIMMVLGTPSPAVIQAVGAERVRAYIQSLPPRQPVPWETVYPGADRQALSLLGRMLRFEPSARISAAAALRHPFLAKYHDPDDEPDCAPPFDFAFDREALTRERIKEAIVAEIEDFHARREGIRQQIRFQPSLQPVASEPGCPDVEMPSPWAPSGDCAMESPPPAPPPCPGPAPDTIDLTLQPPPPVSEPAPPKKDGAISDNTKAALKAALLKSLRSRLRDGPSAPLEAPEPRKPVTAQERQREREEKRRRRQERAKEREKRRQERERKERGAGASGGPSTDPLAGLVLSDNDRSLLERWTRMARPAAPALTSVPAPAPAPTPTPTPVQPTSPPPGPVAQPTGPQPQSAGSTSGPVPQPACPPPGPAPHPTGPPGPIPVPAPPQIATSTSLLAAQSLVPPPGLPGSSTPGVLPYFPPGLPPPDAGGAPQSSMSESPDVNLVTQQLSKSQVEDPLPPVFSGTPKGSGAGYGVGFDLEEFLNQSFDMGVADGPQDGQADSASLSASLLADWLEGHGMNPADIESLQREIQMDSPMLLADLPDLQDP
Chain of 6-phosphogluconate dehydrogenase, decarboxylating (Homo sapiens) (P52209 whole entry, looked up): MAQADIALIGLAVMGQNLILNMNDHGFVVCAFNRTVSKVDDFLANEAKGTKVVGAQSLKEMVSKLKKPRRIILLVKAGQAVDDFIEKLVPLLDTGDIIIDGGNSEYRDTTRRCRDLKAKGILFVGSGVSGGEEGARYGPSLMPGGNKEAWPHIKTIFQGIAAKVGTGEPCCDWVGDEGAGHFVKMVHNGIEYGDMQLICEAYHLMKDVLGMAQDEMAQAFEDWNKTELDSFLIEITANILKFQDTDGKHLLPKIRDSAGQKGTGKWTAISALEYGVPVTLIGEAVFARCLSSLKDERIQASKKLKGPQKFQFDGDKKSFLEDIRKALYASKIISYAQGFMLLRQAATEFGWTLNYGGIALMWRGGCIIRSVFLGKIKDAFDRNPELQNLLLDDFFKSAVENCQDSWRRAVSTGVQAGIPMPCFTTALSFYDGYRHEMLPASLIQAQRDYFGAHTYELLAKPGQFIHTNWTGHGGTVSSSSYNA
Chain of ATP-dependent translocase ABCB1 (Homo sapiens) (P08183 whole entry, looked up): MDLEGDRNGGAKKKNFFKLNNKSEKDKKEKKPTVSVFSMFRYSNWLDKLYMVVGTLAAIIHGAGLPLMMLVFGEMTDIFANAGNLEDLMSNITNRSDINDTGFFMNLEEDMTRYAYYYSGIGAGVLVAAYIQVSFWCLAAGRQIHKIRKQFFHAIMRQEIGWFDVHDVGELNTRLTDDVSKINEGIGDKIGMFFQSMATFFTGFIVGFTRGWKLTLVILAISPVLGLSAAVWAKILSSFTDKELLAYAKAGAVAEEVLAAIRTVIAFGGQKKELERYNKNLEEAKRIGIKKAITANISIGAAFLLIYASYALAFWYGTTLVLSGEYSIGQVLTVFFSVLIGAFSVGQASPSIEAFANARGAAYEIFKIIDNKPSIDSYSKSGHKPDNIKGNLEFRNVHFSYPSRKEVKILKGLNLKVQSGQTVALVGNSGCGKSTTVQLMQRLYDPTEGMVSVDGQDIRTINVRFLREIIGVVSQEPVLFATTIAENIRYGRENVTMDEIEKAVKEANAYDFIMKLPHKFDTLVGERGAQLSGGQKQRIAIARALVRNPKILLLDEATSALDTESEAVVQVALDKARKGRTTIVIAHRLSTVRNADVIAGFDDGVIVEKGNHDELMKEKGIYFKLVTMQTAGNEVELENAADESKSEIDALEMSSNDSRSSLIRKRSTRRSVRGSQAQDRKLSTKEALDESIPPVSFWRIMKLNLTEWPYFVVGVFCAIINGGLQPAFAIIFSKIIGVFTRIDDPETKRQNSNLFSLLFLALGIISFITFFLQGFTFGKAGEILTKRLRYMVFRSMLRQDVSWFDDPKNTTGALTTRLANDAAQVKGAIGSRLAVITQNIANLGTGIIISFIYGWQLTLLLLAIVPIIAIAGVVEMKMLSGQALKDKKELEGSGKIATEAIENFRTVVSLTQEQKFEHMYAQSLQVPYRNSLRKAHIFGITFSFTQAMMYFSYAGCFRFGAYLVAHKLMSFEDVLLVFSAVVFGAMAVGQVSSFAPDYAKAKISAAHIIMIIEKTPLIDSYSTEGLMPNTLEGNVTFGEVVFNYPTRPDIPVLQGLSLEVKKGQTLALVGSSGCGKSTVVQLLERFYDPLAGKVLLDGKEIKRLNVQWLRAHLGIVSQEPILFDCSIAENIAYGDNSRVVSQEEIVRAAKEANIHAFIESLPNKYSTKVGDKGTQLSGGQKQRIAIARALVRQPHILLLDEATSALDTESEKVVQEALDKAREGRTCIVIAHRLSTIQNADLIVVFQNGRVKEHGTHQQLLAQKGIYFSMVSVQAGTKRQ

For `S=C=NCc1ccccc1`, in assay [1], the parasite load remaining was 45.7% (inactive) and the viability (commonly a per cent measure of how many cells are alive, often set against a control) was determined as 72.2%. In [2], the inhibition (usually the relative decrease from the control value, in per cent) is -1.63% (inactive). Further, the red/green cell ratio (normalised) in [3] is 0.83 (inactive). The normalised cell number in [3] (setting [21]) stood at 1.15. The same compound gave a normalised cell number in assay [3] (setting [22]) of 0.95. The activity remaining in [4] was 83.8% (inactive). For the same compound, the remaining NAD in assay [5] was 10 nM (inactive). The luciferase signal in assay [6] was 168 AU (active).
As to `CC[C@@H]1C(=O)OC[C@@H]1Cc1cncn1C`, the fluorescence slope change in assay [7] is 105% (active). In addition, the inhibition was 5.24% in assay [8] and -6.49% (inactive) in [2]. For the same compound, the score in [9] is 1.3. Besides, the rescue above control in assay [10] turned out to be 1.26. Also, the cytochrome c release ratio in assay [11] was found to be 1.64. Besides, the inhibition of aggregation in [12] amounted to 35.3%. Also, the glutamate uptake change in [13] amounted to 4.33%. This compound returned an inclusion score in [14] of 2. For the same compound, the aggregation suppression score in [15] was 1.4. For the same compound, the period change in assay [16] was -0.045 hour (inactive) and -0.055 hour (inactive). In addition, in assay [17], the survival is 5.75 (inactive). Also, the red/green cell ratio (normalised) in assay [3] (counts scaled to control wells, 1 = unselective) was 1.18 (inactive). In addition, the normalised cell number came to 0.97 in assay [3] (setting [21]) and 1.14 in [3] (setting [22]). Besides, the activity remaining in assay [4] is 115% (inactive). In addition, the z-score was 0.213 (inactive) in assay [18] (setting [23]); -0.117 in assay [18] (setting [24]); 0.47 (inactive) and 0.265 (inactive) and 0.26 (inactive) in assay [19]. For the same compound, the remaining NAD in [5] is 10 nM (inactive). Also, in assay [6], the luciferase signal is 44 AU (inactive).
`COc1cc([C@@H]2c3cc4c(cc3[C@@H](O)C3COC(=O)C32)OCO4)cc(OC)c1O` (stereo partly specified): in [2], the inhibition is 4.81% (inactive). The red/green cell ratio (normalised) in assay [3] is 1.06 (inactive). The normalised cell number in [3] (setting [21]) is 0.29; in [3] (setting [22]), 0.31. Besides, the activity remaining in assay [4] was 118% (inactive).
On to `CN1C2CCC1CC(OC(c1ccccc1)c1ccccc1N)C2` (stereo unspecified), for which, in [16], the period change is 0.055 h (inactive). Moreover, the inhibition in [2] was 2.13% (inactive). Also, the red/green cell ratio (normalised) in [3] is 0.76 (inactive). Besides, the figures for the normalised cell number in assay [3] (setting [21]) and in assay [3] (setting [22]) were 1.34 and 1.01, respectively. For the same compound, in [4], the activity remaining was 118% (inactive). Besides, the fold change in [20] (stronger effect = lower value) was 1 (inactive); in assay [20] (setting [25]), 2.1. Also, the cell count was 9770 in assay [20] (setting [26]) and 9760 in assay [20] (setting [27]). Further, in assay [19], the z-score is -0.4 (inactive).
As for `O=C1C=C2C=C[C@@H]3C[C@@]2(O1)[C@H]1CCCCN31`, in [1], the parasite load remaining is 73.8% (inactive) and the viability came out at 90.5%. Besides, in assay [2], the inhibition is 6.02% (inactive). In assay [3], the red/green cell ratio (normalised) was 0.9 (inactive). The compound further gave a normalised cell number in assay [3] (setting [21]) of 1.21. In assay [3] (setting [22]), this compound yielded a normalised cell number of 1.09. The activity remaining in [4] was 109% (inactive). Besides, in assay [5], the remaining NAD was 10 nM (inactive). In assay [6], the luciferase signal is 92 AU (inactive).
Consider `COc1ccc2c(c1)[nH]c1c(C)nccc12`, for which the fluorescence slope change in [7] was 59.3% (active). The survival in assay [17] was 4.58 (inactive). For the same compound, the viability in assay [1] is 76.6% and 67.9% and 85.5%. Further, the inhibition in [2] is -2.64% (inactive). Also, in assay [3], the red/green cell ratio (normalised) was 0.67 (inactive). In addition, the normalised cell number in assay [3] (setting [21]) is 0.9; in assay [3] (setting [22]), 0.6. For the same compound, the activity remaining in [4] was 104% (inactive). The fold change in assay [20] (stronger effect = lower value) is 0.845 (inactive) and 0.909 (inactive) and 0.923 (inactive); in assay [20] (setting [25]), 1.49 and 0.507 and 1.16. Moreover, the cell count in assay [20] (setting [26]) is 4630 and 5110 and 4130; in [20] (setting [27]) it was 5480 and 5630 and 4470. The values for the z-score in assay [18] (setting [23]), in assay [18] (setting [24]) and in assay [19] were 0.384 (inactive), 1.34 and -0.45 (inactive), respectively. For the same compound, the luciferase signal in assay [6] was 124 AU (inactive).

The values are drawn from PubChem BioAssay.
